Measured values reported in PubChem BioAssay AID641 (Vanderbilt High Throughput Screening Facility, 2007).
The whole screen tested about 58,000 compounds, of which about 3,400 (5.9%) were called active. For the sample, actives were picked, then their nearest neighbours and some compounds at random. Values without a mark were called inactive.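 The calls were made as follows: active = luminescence count or its row- and column-corrected plate score outside the 99.7% band of the plate's sample wells, on either side; inactive = the rest.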

biological target: D(1A) dopamine receptor (Homo sapiens) (UniProt P21728); assay: D1 CRE-luciferase signal change, two-sided – cell-based, HEK293 D1, dopamine EC30, D1 allosteric modulator project, primary screen (AID 641); details: dopamine EC30 potentiation, at 10 µM, actives deviate in either direction
Sequence (P21728 whole entry, looked up): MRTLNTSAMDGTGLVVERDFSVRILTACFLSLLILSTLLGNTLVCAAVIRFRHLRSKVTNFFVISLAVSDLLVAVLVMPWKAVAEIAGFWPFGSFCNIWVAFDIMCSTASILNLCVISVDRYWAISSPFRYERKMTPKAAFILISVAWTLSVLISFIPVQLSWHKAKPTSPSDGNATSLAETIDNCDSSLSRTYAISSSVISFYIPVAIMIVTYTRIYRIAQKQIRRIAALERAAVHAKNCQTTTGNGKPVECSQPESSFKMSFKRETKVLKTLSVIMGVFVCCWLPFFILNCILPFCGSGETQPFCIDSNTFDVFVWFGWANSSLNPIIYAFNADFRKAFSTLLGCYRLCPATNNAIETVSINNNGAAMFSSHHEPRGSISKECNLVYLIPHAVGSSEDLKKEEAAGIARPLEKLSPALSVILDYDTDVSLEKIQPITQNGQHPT

| Compound | B-score |
| --- | --- |
| Cc1ccc2c(c1)C1CN(C)CCC1N2C(=O)Cn1nnc(-c2ccccc2F)n1 (stereo not given) | -3.16 (active) |
| Cc1cc(N2C(=O)C3CCCN3C2c2ccc(Cl)c(Cl)c2)no1 (stereo not given) | 1.04 |
| CCC(=NCc1ccco1)c1c(O)n(Cc2ccccc2)c(=O)[nH]c1=O | 10.9 (active) |
| CCc1cccc2c(C#N)cn(CC(=O)N3CCOCC3)c12 | -1.07 |
| CCN(CC)CCOC(=O)c1cc2cc(COC)ccc2o1 | 0.407 |
| N[C@@H](Cc1c[nH]c2ccccc12)c1nnc(SCc2c(F)cccc2Cl)o1 | -0.133 |
| CC(=C1C(=O)c2ccccc2C1=O)N1CCN(CCN=Cc2c(O)n(C)c(=O)n(C)c2=O)CC1 | -0.0144 |
| CC(=NC1CCN(Cc2ccccc2)CC1)c1c(O)n(C)c(=O)n(C)c1=O | 0.191 |
| C=Cn1ccnc1P(=S)(c1cc(N(CC)CC)ns1)c1nccn1C=C | -0.0508 |
| CCOC(=O)C(O)(c1ccc(N)c(OC)c1)C(F)(F)F (stereo not given) | -4.69 (active) |
| CCCCCCN=C(CC)c1c(O)n(CCCC)c(=O)[nH]c1=O | 2.24 |
| CCOC(=O)C(O)(c1ccc(NC(=O)c2ccco2)c(OC)c1)C(F)(F)F (stereo not given) | 0.817 |
| CCCC(C)n1[nH]c(=O)c2c1NC(=O)CSC2c1ccc(OC)c(OC)c1 (stereo not given) | 0.346 |
| CCOP(=S)(OCC)SCOC(=O)NCC(=O)OC | 1.46 |
| CCC(=NCCCO)c1c(O)n(-c2ccc(OC)cc2)c(=O)[nH]c1=O | -0.508 |
